Results published in PubChem BioAssay.
Several values for one entry are separate records, joined by “and”; a condition that tells them apart may be missing. Identical values can stand only once. Values without a mark were called inactive. Activity calls are given as the source filed them.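 How the source made its calls: active means thallium flux through the channel raised or lowered by more than 3 SD from vehicle-only wells, actives on both sides; inactive means the rest.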

How the values were obtained:
Test in all cases: modulators of BK channel variants, profiling panel, selectivity assay, cell-based, U2OS BacMam, thallium flux, beta subunits (AID 1259406);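 further: initial slope of Thallos dye fluorescence rise after thallium is added; log ratio against the mean of 0.3% DMSO vehicle wells on the same plate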
[1] = tested on: F380Y; details: at 30 µM
[2] = tested on: F380Y/beta1; details: at 30 µM
[3] = tested on: F380Y/beta2Delta; details: at 30 µM
[4] = tested on: F380Y/beta4; details: at 30 µM
[5] = target: Calcium-activated potassium channel subunit alpha-1 (Homo sapiens) + Leucine-rich repeat-containing protein 26 (Homo sapiens) (UniProt Q12791+Q2I0M4); details: F380Y/Slo1WT/gamma1, at 30 µM
Sequence of Calcium-activated potassium channel subunit alpha-1 (Homo sapiens) + Leucine-rich repeat-containing protein 26 (Homo sapiens) (Q2I0M4 whole entry, looked up, one chain of several): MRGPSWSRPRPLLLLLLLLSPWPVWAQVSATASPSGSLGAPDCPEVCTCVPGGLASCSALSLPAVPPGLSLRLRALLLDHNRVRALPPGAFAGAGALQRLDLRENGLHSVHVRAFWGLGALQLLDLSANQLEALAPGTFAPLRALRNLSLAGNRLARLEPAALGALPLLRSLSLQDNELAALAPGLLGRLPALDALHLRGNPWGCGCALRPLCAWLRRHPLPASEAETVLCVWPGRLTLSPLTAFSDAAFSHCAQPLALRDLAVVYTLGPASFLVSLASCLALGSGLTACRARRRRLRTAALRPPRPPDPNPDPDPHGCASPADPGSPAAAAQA

[6] = tested on: R275C; details: at 30 µM
[7] = tested on: R275C/beta1; details: at 30 µM
[8] = tested on: R275C/beta2Delta; details: at 30 µM
[9] = tested on: R275C/beta4; details: at 30 µM
[10] = tested on: R275C/Slo1WT/beta2; details: at 30 µM

Structure (SMILES) | log fold change Tl+ flux [1] | log fold change Tl+ flux [2] | log fold change Tl+ flux [3] | log fold change Tl+ flux [4] | log fold change Tl+ flux [5] | log fold change Tl+ flux [6] | log fold change Tl+ flux [7] | log fold change Tl+ flux [8] | log fold change Tl+ flux [9] | log fold change Tl+ flux [10]
CC(C)(C)NC(=O)[C@H]1CC[C@H]2[C@@H]3CC[C@H]4NC(=O)C=C[C@]4(C)[C@H]3CC[C@]12C | 0.0287 | 0.0111 | 0.0468 | 0.00105 | -0.00445 | -0.0443 | -0.0219 | 0.0533 | 0.00132 | -0.0253
CC(Cc1ccccc1)(NC(=O)CN)c1ccccc1 (stereo not given) | 0.0343 | 0.0342 | 0.0679 | 0.0357 | -0.0139 | 0.0158 | 0.0479 | 0.036 | 0.0184 | -0.037
COc1cc(C)nc(-n2nc(C)cc2OC)n1 | -0.0134 | -0.00765 | -0.0214 | -0.018 | -0.00579 | 0.031 | 0.00544 | 0.0107 | -0.0217 | -0.00369
CCC(=O)O[C@]1(C(=O)SCF)[C@H](C)C[C@H]2[C@@H]3C[C@H](F)C4=CC(=O)C=C[C@]4(C)[C@@]3(F)[C@@H](O)C[C@@]21C | 0.0283 | -0.0132 | 0.0505 | 0.0435 | 0.0105 | -0.00436 | -0.000971 | 0.027 | 0.00493 | 0.0478
Cc1nc2n(c(=O)c1CCN1CCC(c3noc4cc(F)ccc34)CC1)CCCC2 | 0.0311 | -0.00468 | -0.0407 | -0.0446 | -0.0848 | -0.134 (active) | -0.00526 | -0.0361 | -0.0132 | 0.0103
Cc1cccc(C)c1NC(=O)C(C)N (stereo not given) | -0.00461 | -0.0545 | 0.0308 | 0.00908 | -0.00222 | 0.0212 | -0.0204 | -0.0462 | -0.0241 | 0.0922 (active)
COc1cc(C(=O)NS(=O)(=O)c2ccccc2C)ccc1Cc1cn(C)c2ccc(NC(=O)OC3CCCC3)cc12 | 0.278 (active) | 0.461 (active) | 0.327 (active) | 0.428 (active) | 0.314 (active) | -0.0565 | 0.581 (active) | 0.38 (active) | 0.546 (active) | 0.0699
COc1cc2nc(N3CCN(C(=O)C4COc5ccccc5O4)CC3)nc(N)c2cc1OC (stereo not given) | -0.351 (active) | -0.143 (active) | -0.269 (active) | -0.235 (active) | -0.00742 | -0.0618 | 0.0698 | -0.0306 | -0.0729 | 0.00736
CC(C(=O)O)c1ccc(CC2CCCC2=O)cc1 (stereo not given) | -0.0107 | -0.0699 | -0.0349 | -0.0649 | -0.0398 | -0.0259 | 0.00328 | 0.0267 | -0.000172 | 0.00782
N#Cc1ccc(C(c2ccc(C#N)cc2)n2cncn2)cc1 | -0.0169 | 0.0204 | 0.0563 | 0.0185 | 0.0131 | -0.0506 | -0.0148 | -0.0137 | -0.0251 | 0.00776
CC(=O)OCC(=O)NCCCOc1cccc(CN2CCCCC2)c1 | -0.0125 | -0.015 | 0.000408 | -0.0388 | -0.00356 | -0.0635 | 0.00812 | 0.0201 | -0.00407 | 0.00881
CN(C/C=C/C#CC(C)(C)C)Cc1cccc2ccccc12 | -0.0709 | -0.00172 | -0.0506 | -0.0252 | 0.0229 | -0.0273 | -0.3 (active) | -0.238 (active) | -0.00168 | 0.012
CCOC(=O)c1ncn2c1CN(C)C(=O)c1cc(F)ccc1-2 | -0.0521 | -0.00468 | -0.0461 | -0.0546 | -0.0345 | 0.00689 | 0.00279 | 0.0168 | 0.000313 | 0.022
CC(C)c1ccc2oc3nc(N)c(C(=O)O)cc3c(=O)c2c1 | 0.0548 | 0.0494 | 0.00122 | 0.0364 | 0.0473 | -0.0223 | -0.0119 | 0.0807 | -0.00203 | 0.0208
CN(CCOc1ccc(NS(C)(=O)=O)cc1)CCc1ccc(NS(C)(=O)=O)cc1 | 0.0506 | 0.0264 | 0.0285 | 0.0111 | -0.0274 | -0.101 | 0.0214 | -0.0483 | -9.6e-05 | -0.00913
CC1(C)S[C@@H]2[C@H](N=CN3CCCCCC3)C(=O)N2[C@H]1C(=O)O | 0.00482 | 0.0062 | -0.0627 | -0.00589 | -0.0112 | 0.00945 | 0.0251 | 0.116 (active) | -0.0211 | -0.0045
C[C@H](NC(CCc1ccccc1)C(=O)O)C(=O)N1CCC[C@H]1C(=O)O (stereo not given in full) | 0.0291 | 0.00867 | 0.0235 | 0.0162 | -0.0317 | -0.0419 | 0.0208 | 0.0297 | 0.0258 | 0.0874 (active)
Cc1ccsc1C(=CCCN1CCC[C@@H](C(=O)O)C1)c1sccc1C | 0.0491 | 0.0426 | 0.0383 | 0.0453 | 0.0044 | -0.056 | 0.0901 (active) | 0.0627 | 0.0287 | 0.0117
COc1cc2nc(N3CCN(C(=O)C4CCCO4)CC3)nc(N)c2cc1OC (stereo not given) | 0.0434 | -0.102 | -0.00319 | 0.00186 | -0.0172 | 0.0113 | -0.0224 | -0.0771 | -0.0968 | -0.0619
CN1CCC(=C2c3ccccc3CC(=O)c3sccc32)CC1 | 0.0548 | 0.0457 | 0.00285 | 0.0281 | 0.0191 | -0.082 | 0.0422 | 0.0873 | 0.0237 | 0.0313
Cc1nccn1CC1CCc2c(c3ccccc3n2C)C1=O (stereo not given) | 0.0107 and 0.024 | 0.000378 and -0.0486 | -0.00534 and 0.0144 | 0.0398 and -0.017 | -0.0199 and 0.0181 | -0.0259 and 0.0252 | -0.00728 and 0.00537 | -0.00652 and 0.0192 | -0.00238 and 0.0058 | 0.0288 and 0.00389
CN1CCC(=C2c3ccccc3C=Cc3ccccc32)CC1 | 0.15 (active) | -0.0427 | 0.14 (active) | 0.137 (active) | -0.0742 | -0.0182 | 0.194 (active) | 0.144 (active) | 0.0955 (active) | 0.0256
NC(=O)OCC(COC(N)=O)c1ccccc1 | -0.103 | -0.0115 | 0.0149 | 0.0205 | 0.0713 | -0.054 | 0.0281 | 0.019 | -0.0181 | 0.0103
NC1CCN(c2nc3c(cc2F)c(=O)c(C(=O)O)cn3-c2ccc(F)cc2F)C1 (stereo not given) | -0.0112 | 0.0192 | -0.101 | 0.00828 | 0.0186 | -0.0155 | -0.00647 | -0.0395 | -0.0109 | 0.0163
